From ChEMBL document CHEMBL1961873, “Compounds: GSK PKIS; Assays: Nanosyn kinase panel” (2012) come the findings set out here.

Experiment [1] has as its system Epidermal growth factor receptor (Homo sapiens), P00533 [T790M]. Conditions: at 1 µM.
Experiment [2] concerns Epidermal growth factor receptor (Homo sapiens), P00533 [L858R,T790M]. Conditions: at 0.1 µM.
The test system is the same in experiment [3]. To be noted: at 1 µM.
Experiment [4] has as its target Ephrin type-A receptor 2 (Homo sapiens) (UniProt P29317). To be noted: at 0.1 µM.
For experiment [5] the target is unchanged. Conditions: at 1 µM.
The target in experiment [6] is T1, Ephrin type-A receptor 3 (Homo sapiens) (UniProt P29320).
T1 sequence (whole entry): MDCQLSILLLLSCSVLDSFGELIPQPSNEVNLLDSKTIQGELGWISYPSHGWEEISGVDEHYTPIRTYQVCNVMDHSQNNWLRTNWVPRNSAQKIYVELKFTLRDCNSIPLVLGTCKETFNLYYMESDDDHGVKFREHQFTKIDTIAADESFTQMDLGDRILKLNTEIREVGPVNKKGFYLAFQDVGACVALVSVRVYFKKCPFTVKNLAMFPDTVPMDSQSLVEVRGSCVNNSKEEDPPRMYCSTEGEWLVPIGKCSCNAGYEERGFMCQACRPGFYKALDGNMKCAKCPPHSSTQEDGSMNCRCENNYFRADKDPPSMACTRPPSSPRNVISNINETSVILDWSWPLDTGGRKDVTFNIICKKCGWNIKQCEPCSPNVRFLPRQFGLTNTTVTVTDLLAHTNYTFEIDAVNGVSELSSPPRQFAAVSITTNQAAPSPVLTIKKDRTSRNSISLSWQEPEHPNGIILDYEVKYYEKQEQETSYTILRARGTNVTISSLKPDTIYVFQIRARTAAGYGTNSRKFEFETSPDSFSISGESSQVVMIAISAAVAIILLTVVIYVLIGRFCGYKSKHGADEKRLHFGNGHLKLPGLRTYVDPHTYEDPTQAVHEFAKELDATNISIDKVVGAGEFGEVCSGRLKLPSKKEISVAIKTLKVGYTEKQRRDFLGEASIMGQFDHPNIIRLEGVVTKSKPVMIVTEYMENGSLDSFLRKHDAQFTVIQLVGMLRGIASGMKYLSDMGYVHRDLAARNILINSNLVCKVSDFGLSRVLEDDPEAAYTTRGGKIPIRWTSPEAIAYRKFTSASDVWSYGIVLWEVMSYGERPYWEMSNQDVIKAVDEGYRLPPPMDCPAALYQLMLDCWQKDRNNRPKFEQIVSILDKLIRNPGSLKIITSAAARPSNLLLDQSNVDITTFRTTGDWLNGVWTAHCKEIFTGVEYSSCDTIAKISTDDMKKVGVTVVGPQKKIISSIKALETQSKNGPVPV
To be noted: at 0.1 µM.

Experiment [7] has as its target T1, Ephrin type-A receptor 3 (Homo sapiens). To be noted: at 1 µM.
The target of experiment [8] is Ephrin type-A receptor 4 (Homo sapiens) (UniProt P54764). To be noted: at 0.1 µM.
Chain of Ephrin type-A receptor 4 (Homo sapiens) (P54764 whole entry): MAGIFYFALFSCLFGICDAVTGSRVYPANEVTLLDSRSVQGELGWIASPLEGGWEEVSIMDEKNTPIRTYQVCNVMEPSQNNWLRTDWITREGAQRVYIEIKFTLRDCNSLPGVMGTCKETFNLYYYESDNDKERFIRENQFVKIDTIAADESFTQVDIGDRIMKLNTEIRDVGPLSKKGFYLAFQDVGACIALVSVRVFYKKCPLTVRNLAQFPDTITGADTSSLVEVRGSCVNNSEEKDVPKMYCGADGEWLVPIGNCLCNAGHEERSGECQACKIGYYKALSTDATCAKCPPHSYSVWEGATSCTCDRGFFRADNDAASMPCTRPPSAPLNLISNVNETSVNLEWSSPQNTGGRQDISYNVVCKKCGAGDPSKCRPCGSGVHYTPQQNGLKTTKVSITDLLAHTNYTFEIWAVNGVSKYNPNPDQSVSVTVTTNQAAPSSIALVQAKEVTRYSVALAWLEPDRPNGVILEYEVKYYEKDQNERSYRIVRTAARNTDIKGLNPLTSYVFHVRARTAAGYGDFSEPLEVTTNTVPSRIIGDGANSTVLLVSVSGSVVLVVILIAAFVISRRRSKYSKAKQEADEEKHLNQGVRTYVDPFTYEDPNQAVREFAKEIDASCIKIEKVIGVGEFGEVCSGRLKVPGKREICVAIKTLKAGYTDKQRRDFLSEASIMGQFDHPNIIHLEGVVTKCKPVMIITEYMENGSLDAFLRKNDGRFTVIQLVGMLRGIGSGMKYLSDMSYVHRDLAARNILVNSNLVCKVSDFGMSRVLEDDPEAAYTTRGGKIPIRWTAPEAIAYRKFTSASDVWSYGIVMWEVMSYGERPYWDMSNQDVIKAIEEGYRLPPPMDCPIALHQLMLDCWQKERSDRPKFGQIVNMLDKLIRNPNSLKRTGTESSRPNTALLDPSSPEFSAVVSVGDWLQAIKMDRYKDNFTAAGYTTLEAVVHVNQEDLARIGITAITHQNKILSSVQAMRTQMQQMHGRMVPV
The target is the same in experiment [9]. To be noted: at 1 µM.
In experiment [10] the target is T2, Ephrin type-B receptor 2 (Homo sapiens) (UniProt P29323).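 Further: reported as mean inhibition of EPHB2, from the GSK PKIS dataset.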
T2 sequence (whole entry): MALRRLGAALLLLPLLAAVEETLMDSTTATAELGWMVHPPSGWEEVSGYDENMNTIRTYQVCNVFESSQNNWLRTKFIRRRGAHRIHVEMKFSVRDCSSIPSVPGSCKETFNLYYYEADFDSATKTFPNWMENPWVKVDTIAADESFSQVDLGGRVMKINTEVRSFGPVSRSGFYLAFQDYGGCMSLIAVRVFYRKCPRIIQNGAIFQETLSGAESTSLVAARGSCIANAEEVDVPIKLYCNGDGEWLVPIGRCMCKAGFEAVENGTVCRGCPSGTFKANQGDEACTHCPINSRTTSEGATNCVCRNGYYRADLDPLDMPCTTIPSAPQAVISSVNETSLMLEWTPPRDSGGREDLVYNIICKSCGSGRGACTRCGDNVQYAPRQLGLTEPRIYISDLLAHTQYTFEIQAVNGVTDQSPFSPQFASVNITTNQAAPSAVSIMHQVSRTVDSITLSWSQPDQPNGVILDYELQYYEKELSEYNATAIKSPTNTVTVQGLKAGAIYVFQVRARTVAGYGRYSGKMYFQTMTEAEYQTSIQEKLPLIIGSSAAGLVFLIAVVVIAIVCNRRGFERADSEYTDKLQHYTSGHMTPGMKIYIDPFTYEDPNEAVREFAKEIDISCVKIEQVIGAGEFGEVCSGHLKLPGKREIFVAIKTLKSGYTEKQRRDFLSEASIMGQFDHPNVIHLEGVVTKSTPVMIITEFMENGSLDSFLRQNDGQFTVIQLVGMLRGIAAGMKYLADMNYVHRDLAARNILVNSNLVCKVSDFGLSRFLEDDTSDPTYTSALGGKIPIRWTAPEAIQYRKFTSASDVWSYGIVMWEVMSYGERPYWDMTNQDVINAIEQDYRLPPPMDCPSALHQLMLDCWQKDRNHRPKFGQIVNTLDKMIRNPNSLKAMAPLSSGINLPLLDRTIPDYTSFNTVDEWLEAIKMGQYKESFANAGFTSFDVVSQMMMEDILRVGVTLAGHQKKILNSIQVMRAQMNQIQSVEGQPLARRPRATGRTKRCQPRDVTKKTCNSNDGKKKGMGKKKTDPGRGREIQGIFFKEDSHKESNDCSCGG
To be noted: at 0.1 µM.

For orientation: inhibition means the relative decrease from the control value, in per cent.

Chain of Epidermal growth factor receptor (Homo sapiens), P00533 [L858R,T790M] (P00533 whole entry T790M/L858R, looked up): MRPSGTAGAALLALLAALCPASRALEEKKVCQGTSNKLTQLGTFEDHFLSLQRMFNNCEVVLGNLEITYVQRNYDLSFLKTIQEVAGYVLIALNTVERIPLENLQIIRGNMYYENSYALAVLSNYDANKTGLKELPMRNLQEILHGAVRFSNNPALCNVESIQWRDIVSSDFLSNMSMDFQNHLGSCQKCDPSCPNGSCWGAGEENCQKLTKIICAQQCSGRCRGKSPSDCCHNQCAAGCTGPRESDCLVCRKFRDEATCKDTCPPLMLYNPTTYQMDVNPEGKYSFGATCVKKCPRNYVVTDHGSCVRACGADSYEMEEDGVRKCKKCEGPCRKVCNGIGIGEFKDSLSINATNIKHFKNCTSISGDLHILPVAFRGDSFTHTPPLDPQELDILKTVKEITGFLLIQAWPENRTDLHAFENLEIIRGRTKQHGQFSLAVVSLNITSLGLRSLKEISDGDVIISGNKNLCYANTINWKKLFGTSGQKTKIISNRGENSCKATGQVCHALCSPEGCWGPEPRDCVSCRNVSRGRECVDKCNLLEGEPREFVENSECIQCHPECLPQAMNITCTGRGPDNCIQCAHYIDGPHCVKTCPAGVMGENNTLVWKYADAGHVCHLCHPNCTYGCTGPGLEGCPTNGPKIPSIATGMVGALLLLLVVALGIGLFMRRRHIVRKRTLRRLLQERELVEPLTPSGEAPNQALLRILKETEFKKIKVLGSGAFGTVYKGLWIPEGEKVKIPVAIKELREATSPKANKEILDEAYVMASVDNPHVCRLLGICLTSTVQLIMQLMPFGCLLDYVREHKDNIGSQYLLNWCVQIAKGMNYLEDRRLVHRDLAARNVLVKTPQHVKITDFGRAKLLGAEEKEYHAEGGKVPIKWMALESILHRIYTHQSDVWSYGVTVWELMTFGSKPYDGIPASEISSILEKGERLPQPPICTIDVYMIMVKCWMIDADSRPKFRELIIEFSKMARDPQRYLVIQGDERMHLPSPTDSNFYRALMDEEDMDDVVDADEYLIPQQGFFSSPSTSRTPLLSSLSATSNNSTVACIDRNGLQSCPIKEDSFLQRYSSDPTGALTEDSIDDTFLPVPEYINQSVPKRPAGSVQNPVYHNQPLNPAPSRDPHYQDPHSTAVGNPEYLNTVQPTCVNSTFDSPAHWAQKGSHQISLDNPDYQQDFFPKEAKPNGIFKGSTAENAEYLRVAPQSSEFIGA
Chain of Ephrin type-A receptor 2 (Homo sapiens) (P29317 whole entry): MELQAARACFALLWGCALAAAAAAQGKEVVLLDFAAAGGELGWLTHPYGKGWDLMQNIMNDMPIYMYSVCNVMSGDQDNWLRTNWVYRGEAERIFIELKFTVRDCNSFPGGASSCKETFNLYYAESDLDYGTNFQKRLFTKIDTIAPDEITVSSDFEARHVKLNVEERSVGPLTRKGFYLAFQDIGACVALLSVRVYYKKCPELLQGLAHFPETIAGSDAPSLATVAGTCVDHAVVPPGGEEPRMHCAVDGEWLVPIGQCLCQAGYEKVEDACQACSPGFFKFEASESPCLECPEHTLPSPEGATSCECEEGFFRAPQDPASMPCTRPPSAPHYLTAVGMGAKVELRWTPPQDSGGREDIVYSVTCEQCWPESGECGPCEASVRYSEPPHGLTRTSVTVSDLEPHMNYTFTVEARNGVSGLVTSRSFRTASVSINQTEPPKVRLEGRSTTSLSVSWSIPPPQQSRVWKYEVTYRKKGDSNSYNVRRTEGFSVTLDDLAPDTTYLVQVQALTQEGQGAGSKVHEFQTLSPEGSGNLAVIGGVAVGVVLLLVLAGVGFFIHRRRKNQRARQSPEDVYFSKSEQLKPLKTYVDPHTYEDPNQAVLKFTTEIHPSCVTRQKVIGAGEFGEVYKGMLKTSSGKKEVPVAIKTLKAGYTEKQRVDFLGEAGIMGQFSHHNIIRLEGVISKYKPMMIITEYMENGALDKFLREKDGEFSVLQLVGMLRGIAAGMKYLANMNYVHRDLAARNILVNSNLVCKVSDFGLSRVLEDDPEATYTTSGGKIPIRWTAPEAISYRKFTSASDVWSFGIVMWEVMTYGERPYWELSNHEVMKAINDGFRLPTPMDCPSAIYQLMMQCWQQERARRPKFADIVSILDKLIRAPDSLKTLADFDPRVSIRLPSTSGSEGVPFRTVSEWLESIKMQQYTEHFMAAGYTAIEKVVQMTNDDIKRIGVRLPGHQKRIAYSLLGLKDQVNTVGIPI
Chain of Epidermal growth factor receptor (Homo sapiens), P00533 [T790M] (P00533 whole entry T790M): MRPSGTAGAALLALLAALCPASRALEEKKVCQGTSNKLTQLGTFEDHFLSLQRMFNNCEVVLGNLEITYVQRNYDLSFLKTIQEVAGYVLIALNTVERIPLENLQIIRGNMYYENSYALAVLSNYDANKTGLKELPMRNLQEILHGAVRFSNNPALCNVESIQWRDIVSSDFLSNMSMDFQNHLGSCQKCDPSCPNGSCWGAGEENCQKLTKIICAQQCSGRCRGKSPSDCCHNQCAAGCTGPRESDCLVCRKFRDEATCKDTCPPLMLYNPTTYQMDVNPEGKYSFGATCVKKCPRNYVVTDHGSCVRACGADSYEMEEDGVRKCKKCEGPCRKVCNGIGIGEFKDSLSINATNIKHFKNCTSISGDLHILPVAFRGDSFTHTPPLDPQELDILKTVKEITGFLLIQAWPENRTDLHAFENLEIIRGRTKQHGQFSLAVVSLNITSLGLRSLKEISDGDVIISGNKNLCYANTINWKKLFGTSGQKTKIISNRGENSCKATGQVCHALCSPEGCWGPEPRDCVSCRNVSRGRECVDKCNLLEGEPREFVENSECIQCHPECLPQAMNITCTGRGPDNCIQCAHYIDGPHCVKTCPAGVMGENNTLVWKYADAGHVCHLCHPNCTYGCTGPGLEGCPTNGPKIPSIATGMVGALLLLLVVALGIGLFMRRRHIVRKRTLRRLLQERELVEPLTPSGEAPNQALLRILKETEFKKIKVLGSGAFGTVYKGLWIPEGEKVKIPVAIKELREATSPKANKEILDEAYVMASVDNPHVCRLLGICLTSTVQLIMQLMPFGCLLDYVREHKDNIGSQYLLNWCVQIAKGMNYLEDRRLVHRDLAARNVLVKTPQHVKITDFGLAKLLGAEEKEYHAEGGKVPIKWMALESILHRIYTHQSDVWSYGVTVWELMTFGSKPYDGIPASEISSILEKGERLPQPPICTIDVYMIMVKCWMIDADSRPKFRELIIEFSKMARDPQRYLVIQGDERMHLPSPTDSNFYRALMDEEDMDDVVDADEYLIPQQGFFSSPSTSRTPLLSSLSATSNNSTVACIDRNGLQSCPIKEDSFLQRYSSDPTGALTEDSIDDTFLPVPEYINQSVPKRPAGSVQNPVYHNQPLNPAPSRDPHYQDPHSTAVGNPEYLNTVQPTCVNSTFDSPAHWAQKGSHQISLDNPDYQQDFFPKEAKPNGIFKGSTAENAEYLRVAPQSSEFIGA

On to `CN(C)c1cc2c(Nc3ccc4nc(Cc5ccccc5)[nH]c4c3)ncnc2cn1`, for which the inhibition came out at 6.78% in experiment [1]; 3.54% in [2]; 7% in experiment [3]; 2.13% in experiment [4]; 2.37% in experiment [5]; 7.81% in experiment [6]. The inhibition in experiment [7] was found to be 5.67%; in experiment [8], 11.6%; in experiment [9], 15.2%; in experiment [10], 9.32%.

With `O=C1NC(=O)C(c2ccccc2Cl)=C1Nc1cccc(O)c1`, the inhibition came to 0.02% in experiment [1]; 0.56% in experiment [2]; 1.35% in experiment [3]; 2.61% in experiment [4]; 1.5% in experiment [5]; 2.51% in [6]. Besides, the inhibition in experiment [7] was determined as 2.67%; in experiment [8], 5.56%; in experiment [9], 2.36%; in [10], 5.61%.

As for `COC(=O)Nc1nc2cc(Oc3ccc(NC(=O)Nc4cccc(C(=O)O)c4)cc3)ccc2[nH]1`, the inhibition in [1] was 0.98%; in [2], -0.04%; in [3], 1.58%; in [4], -2.05%; in experiment [5], -4.67%; in [6], -2.34%. For the same molecule, the inhibition was -2.49% in experiment [7], 4.23% in [8], 5.32% in experiment [9] and 0.25% in experiment [10].

As for `O=C1Nc2ccc(C(=O)c3ccco3)cc2C1=Cc1cc(Cl)c(O)c(Cl)c1`, the inhibition in experiment [1] is 1.86%; in [2], 1.63%; in experiment [3] it was 4.94%; in [4] it was -2.48%; in experiment [5] it was -0.21%; in [6] it was 2.92%. The inhibition in [7] is 6.1%; in [8] it was 8.25%; in [9] it was 14.3%; in experiment [10], 10.7%.

On to `CS(=O)(=O)CCNCc1nc(-c2ccc3ncnc(Nc4ccc(F)c(Cl)c4)c3c2)cs1`, for which the inhibition was determined as 2.15% in [4]; 1.65% in experiment [5]; 2.83% in [6]; 4.56% in [7]; 11.7% in experiment [8]; 21% in [9]. Moreover, in experiment [10], the inhibition was determined as 13.7%.

On to `CCn1c(-c2nonc2N)nc2ccncc21`, for which the inhibition in [1] was 0.29%; in experiment [2], -1.07%; in experiment [3] it was -0.45%; in experiment [4], 1.93%; in experiment [5], 1.77%; in experiment [6], 0.73%. For the same molecule, the inhibition in [7] is -0.12%; in experiment [8], 5.04%; in experiment [9], -7.03%; in experiment [10] it was -0.84%.

Take `CC1=C(C(=O)Nc2ccc3[nH]ncc3c2)C(c2ccc(Cl)c(Cl)c2)CC(=O)N1` (stereo unspecified): the inhibition in experiment [1] is 0.85%; in [2], 2.39%; in experiment [3] it was 12.1%; in experiment [4], -0.63%; in experiment [5], 0.57%; in experiment [6], 3.06%. Moreover, the inhibition in experiment [7] was found to be 2.8%; in [8], 6.53%; in experiment [9] it was 4.28%; in experiment [10], 7.7%.

As to `O=C1NC(=O)C(c2ccc(Cl)cc2)=C1Nc1ccc(Cl)c(C(=O)O)c1`, the inhibition in experiment [1] is -1.21%; in experiment [2], -0.4%; in experiment [3], -1.38%; in experiment [4], -2%; in [5] it was -1.26%; in [6] it was -3.17%. The inhibition in [7] was -3.69%; in [8], -6.1%; in [9], -6.97%; in [10], -0.68%.

Take `Nc1nc(-c2ccccn2)c(-c2ccc3ncccc3n2)s1`: the inhibition in [1] stood at 1.67%; in experiment [2], 2.24%; in [3], 1.13%; in experiment [4], 0.85%; in [5] it was 0.89%; in experiment [6], 2.58%. For the same molecule, the inhibition in experiment [7] was determined as 3.28%; in experiment [8], 7.9%; in experiment [9], 8.8%; in [10], 5.32%.

On to `Nc1ncnc2occ(-c3ccc(NC(=O)Nc4cc(C(F)(F)F)cc(C(F)(F)F)c4)cc3)c12`, for which the inhibition in [1] was -2.28%; in experiment [2], -1.98%; in [3], 0.18%; in experiment [4] it was 7.28%; in experiment [5], 42%; in [6], 6.5%. Also, the inhibition in experiment [7] was 14.6%; in [8] it was 8.44%; in experiment [9], 44.5%; in [10], 22%.

For the molecule `COc1ccc(COc2ccc(Cc3cnc(N)nc3N)cc2OC)cc1`, the inhibition in [1] was -2.86%; in experiment [2], 2.14%; in experiment [3] it was -1.75%; in experiment [4], 2.27%; in experiment [5], 2.74%; in experiment [6], -0.07%. For the same molecule, the inhibition in experiment [7] is 0.08%; in experiment [8], 1.25%; in experiment [9], -0.14%; in experiment [10], 1.4%.

In the case of `CNC(=O)c1cncc(/C=C/c2c(Cl)cccc2Cl)c1`, the inhibition in experiment [1] is 0.83%; in experiment [2], 0.18%; in experiment [3], 3.2%; in experiment [4], 0.35%; in [5], 17.3%; in experiment [6] it was -0.5%. In addition, the inhibition in experiment [7] was 5.3%; in experiment [8] it was 7.99%; in experiment [9], 43.6%; in experiment [10], 10.3%.

Take `Cn1cc(C=C2C(=O)Nc3cccnc32)c2ccccc21`: the inhibition in experiment [4] stood at 1.74%; in experiment [5] it was 0.79%; in [6] it was 2.31%; in [7], 4.83%; in experiment [8], 5.07%; in [9] it was 6.23%. In [10], the inhibition is 3.99%.

Consider `CN1CCC(C(=O)Nc2n[nH]c3nnc(-c4ccccc4)cc23)CC1`, for which the inhibition was 4.1% in experiment [1]; -2.57% in [2]; 4.67% in [3]; 1.84% in experiment [4]; 2.09% in [5]; 4.03% in experiment [6]. Moreover, the inhibition in experiment [7] turned out to be 2.66%; in experiment [8], 8.03%; in experiment [9], 8.45%; in [10], 4.92%.

As to `COc1ccccc1Nc1ncc(-c2ccccc2)o1`, the inhibition in [1] was determined as 2.18%; in experiment [2], 1.54%; in experiment [3], 1.28%; in experiment [4], 2.74%; in experiment [5] it was 1.76%; in experiment [6] it was 2.8%. Besides, the inhibition was 4.86% in experiment [7], 7.21% in experiment [8], 12.8% in [9] and 7.35% in experiment [10].

On to `COc1cccc(-n2ncc3c(N/N=C/c4cccc(F)c4)ncnc32)c1`, for which the inhibition in experiment [1] is 0.45%; in [2], -0.32%; in experiment [3] it was 2.54%; in [4], -6.37%; in experiment [5], -5.64%; in experiment [6], -1.03%. The inhibition is -0.95% in [7], 4.81% in experiment [8], 2.57% in experiment [9] and 3.17% in experiment [10].

For `N#Cc1c(NC(=O)c2cccc3ccccc23)sc2c1CCCC2`, the inhibition in [4] was -4.77%; in experiment [5], -1.43%; in experiment [6] it was 2.05%; in experiment [7], 4.38%; in experiment [8] it was 6.92%; in [9], 2.64%. The inhibition in experiment [10] was determined as 5.23%.
